Laboratory results as given in PubChem BioAssay (NCATS).
Results filed as inconclusive are left out. Entries that show only a call come without a potency. Active and inactive are the calls of the source. The call rests on the fitted dose curve; in most records, active means well fitted cell-killing curve with a large enough effect; inconclusive means small, poorly fitted or top-dose-only effect, or effect the other way; inactive means no such curve, though single readings can be large or run the other way. Positions of bridges follow the written chain, without caps; N, C: chain ends. Non-standard residues stand in square brackets, D forms with d. Residues, ends and D or L forms follow the SMILES beside them. ξ: configuration not given here. *: point of attachment. Octanoyl(6-Me) = CCC(C)CCCCC(=O)*; ξThr(3R) = C[C@@H](O)C(N)C(=O)O; dDab = NCC[C@@H](N)C(=O)O; Dab = NCC[C@H](N)C(=O)O; Cbz = O=C(OCc1ccccc1)*

Test: Quantitative High-Throughput drug screen in 47 multiple myeloma cell lines against the NCATS MIPE library collection: RPMI8226_ATCC cell viability assay (AID 1919871)
Conditions: RPMI8226 myeloma viability, CellTiter-Glo ATP luminescence, 48 h; series mostly up to 45.8 µM
Outline: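 500 cells/well; MIPE 4.0 drugs pin-transferred; 48 h, 37C, 5% CO2. CellTiter-Glo, 5 min RT, luminescence. Controls: DMSO 100%, media 0%.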
Further: nearly all actives have a fitted effect of over 30% in size.
Potency means the concentration at half of the fitted maximal effect.

| SMILES | Potency |
| --- | --- |
| CC(C)C[C@H](NC(=O)CNC(=O)c1cc(Cl)ccc1Cl)B1OC(=O)CC(CC(=O)O)(C(=O)O)O1 (stereo not given in full) | 0.118 µM (active) |
| C[C@H](NCc1ccc2c(c1)nc(NC(=O)c1ccc(-c3cn[nH]c3)s1)n2CCc1ccccc1)C(C)(C)C | 2.96 µM (active) |
| CC(C)(O)[C@H]1CC[C@@](C)([C@H]2[C@@H](O)C[C@@]3(C)[C@@H]4C[C@H](O[C@@H]5O[C@H](CO)[C@@H](O)[C@H](O)[C@@H]5O)[C@H]5C(C)(C)[C@@H](O[C@@H]6OC[C@@H](O)[C@H](O)[C@@H]6O)CC[C@@]56C[C@@]46CC[C@]23C)O1 | inactive |
| O=C(O)C=Cc1ccc(Cn2ccnc2)cc1 | inactive |
| COc1cc(OC)cc(-c2ccc3ncc4ccc(=O)n(-c5ccc(N6CCNCC6)c(C(F)(F)F)c5)c4c3c2)c1 | 11.8 µM (active) |
| O=C(O)CCCCCC(=O)NN=C1CCCC1 | inactive |
| O=C(O)C(=O)Nc1cccc(C2=NN=N[N]2)c1 | inactive |
| CNC(=O)c1ccc(Nc2cc(Nc3ccccc3S(=O)(=O)C(C)C)c3cc[nH]c3n2)nc1 | 18.7 µM (active) |
| O=C1c2c(O)cccc2[C@@H]([C@@H]2O[C@H](CO)[C@@H](O)[C@H](O)[C@H]2O)c2cc(CO)cc(O)c21 | inactive |
| COc1cc2c(Nc3ccc(Cl)c(Cl)c3F)ncnc2cc1OCC1C[C@@H]2CN(C)C[C@H]2C1 | 8.33 µM (active) |
| OC[C@H]1OC(O)C[C@@H](O)[C@H]1O (stereo not given in full) | inactive |
| CCOc1cc2c(c(F)c1OCC)C(=N)N(CC(=O)c1cc(N3CCOCC3)c(OC)c(C(C)(C)C)c1)C2 | 18.7 µM (active) |
| Cc1cnc(Nc2ccc(N3CCN(C)CC3)cc2)nc1Nc1cccc(S(=O)(=O)NC(C)(C)C)c1 | 4.18 µM (active) |
| CC(=O)C1=C(O)C=C2Oc3c(C(C)=O)c(O)c(C)c(O)c3C2(C)C1=O (stereo not given) | inactive |
| COC[C@H](NC(=O)c1cnc(C)s1)C(=O)N[C@@H](COC)C(=O)N[C@@H](Cc1ccccc1)C(=O)[C@@]1(C)CO1 | 0.187 µM (active) |
| CC[C@H]1OC(=O)[C@H](C)[C@@H](O[C@H]2C[C@@](C)(OC)[C@@H](O)[C@H](C)O2)[C@H](C)[C@@H](O[C@@H]2O[C@@H](C)C[C@H](N(C)C)[C@@H]2O)[C@](C)(O)C[C@@H](C)C(=O)[C@H](C)[C@@H](O)[C@]1(C)O | inactive |

| SMILES | Potency |
| --- | --- |
| NC(=O)c1ncn([C@@H]2O[C@H](CO)[C@@H](O)[C@@H]2O)c1N | inactive |
| CC(C)OC(=O)[C@H](C)N[P@](=O)(OC[C@H]1O[C@@H](n2ccc(=O)[nH]c2=O)[C@](C)(F)[C@H]1O)Oc1ccccc1 | inactive |
| Cc1onc(-c2ccccc2)c1C(=O)N[C@@H]1C(=O)N2[C@@H](C(=O)O)C(C)(C)S[C@@H]12 | inactive |
| OCc1ccccc1O[C@@H]1O[C@H](CO)[C@H](O)[C@H](O)[C@H]1O | inactive |
| COc1ccc(C(C)=O)c(O)c1 | inactive |
| Nc1nc(=O)n([C@H]2C[C@H](O)[C@@H](CO)O2)cc1F | inactive |
| CC(=O)N[C@H]1[C@@H]([C@H](O)[C@H](O)CO)OC(C(=O)O)=C[C@@H]1N=C(N)N | inactive |
| Cc1cncc2cccc(S(=O)(=O)N3CCCN(C(=O)CN)C[C@@H]3C)c12 | inactive |
| CC(=O)OCC(=O)[C@@]1(O)CC[C@H]2[C@@H]3CCC4=CC(=O)CC[C@]4(C)[C@@H]3C(=O)C[C@@]21C | inactive |
| C=CC1=C(C(=O)O)N2C(=O)[C@@H](NC(=O)C(=NO)c3csc(N)n3)[C@H]2SC1 | inactive |
| CN(C)CC(=O)N1CCC(c2ccc(NC(=O)c3ncc(C#N)[nH]3)c(C3=CCCCC3)c2)CC1 | inactive |
| C[C@]12CCC(=O)C=C1[C@@H]1CC1[C@H]1[C@H]3[C@@H]4C[C@H]4[C@@]4(CCC(=O)O4)[C@@]3(C)CC[C@H]12 (stereo not given in full) | 18.7 µM (active) |
| Cn1cc(-c2ccc3ncc(Cc4ccc5ncccc5c4)n3n2)cn1 | inactive |
| C=C1CCC2[C@](C)(CO)C(O)CC[C@]2(C)C1CC=C1C(=O)OCC1O (stereo not given in full) | 0.0171 µM (active) |
| Cc1ncc(-c2ccnc(Nc3ccc(S(C)(=O)=O)cc3)n2)n1C(C)C | 5.9 µM (active) |

Test: Quantitative High-Throughput drug screen in 47 multiple myeloma cell lines against the NCATS MIPE library collection: OPM2_DSMZ cell viability assay (AID 1919872)
Conditions: OPM2 myeloma viability, CellTiter-Glo ATP luminescence, 48 h; series mostly up to 45.8 µM
Outline: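 Luminescent ATP measurement with CellTiter-Glo gives viability, scaled between DMSO-only wells (100%) and media-only wells (0%). Cells, 500 per well, faced library compounds for 48 hours at 37C.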

| SMILES | Potency |
| --- | --- |
| CC(=O)[C@]1(O)Cc2c(O)c3c(c(O)c2[C@@H](O[C@H]2C[C@H](N)[C@@H](O)[C@H](C)O2)C1)C(=O)c1ccccc1C3=O | 0.662 µM (active) |
| CCC(C)CCCCC(=O)N[C@@H](CCN)C(=O)NC(C(=O)N[C@H](CCN)C(=O)N[C@@H]1CCNC(=O)C([C@@H](C)O)NC(=O)[C@@H](CCN)NC(=O)[C@@H](CCN)NC(=O)[C@@H](CC(C)C)NC(=O)[C@H](Cc2ccccc2)NC(=O)[C@H](CCN)NC1=O)[C@@H](C)O (stereo partly drawn) ({Octanoyl(6-Me)}-[Dab][ξThr(3R)][dDab][dDab][Dab]F[dL][dDab][dDab][ξThr(3R)]; lactam 4-C) | inactive |
| CC(C)NC[C@@H](C(=O)N1CCN(c2ncnc3c2[C@H](C)C[C@H]3O)CC1)c1ccc(Cl)cc1 | 18.7 µM (active) |
| CN(C)c1ccc2cc(C(=O)N[C@@H](CCCN=C(N)CCl)C(=O)NCc3ccccc3)ccc2c1 | 18.7 µM (active) |
| COc1cc(C(C)C)c(Oc2cnc(NC(CO)CO)nc2N)cc1I | inactive |
| CC(C)C[C@@H](C=O)NC(=O)[C@H](CC(C)C)NC(=O)[C@H](CC(C)C)NC(=O)OCc1ccccc1 (Cbz-Leu-Leu-Leu-aldehyde) | 0.662 µM (active) |
| CC(=O)O[C@]1(C(C)=O)CC[C@H]2[C@@H]3C=C(C)C4=CC(=O)CC[C@]4(C)[C@@H]3CC[C@@]21C | inactive |
| CCOC(=O)[C@@H](N)Cc1ccc(-c2cc(O[C@H](c3ccc(Cl)cc3-n3ccc(C)n3)C(F)(F)F)nc(N)n2)cc1 | 18.7 µM (active) |
| CC(C)C[C@H](NC(=O)CNC(=O)c1cc(Cl)ccc1Cl)B1OC(=O)CC(CC(=O)O)(C(=O)O)O1 (stereo not given in full) | 0.132 µM (active) |
| C[C@H](NCc1ccc2c(c1)nc(NC(=O)c1ccc(-c3cn[nH]c3)s1)n2CCc1ccccc1)C(C)(C)C | 2.09 µM (active) |
| CC(C)(O)[C@H]1CC[C@@](C)([C@H]2[C@@H](O)C[C@@]3(C)[C@@H]4C[C@H](O[C@@H]5O[C@H](CO)[C@@H](O)[C@H](O)[C@@H]5O)[C@H]5C(C)(C)[C@@H](O[C@@H]6OC[C@@H](O)[C@H](O)[C@@H]6O)CC[C@@]56C[C@@]46CC[C@]23C)O1 | inactive |
| O=C(O)C=Cc1ccc(Cn2ccnc2)cc1 | inactive |
| COc1cc(OC)cc(-c2ccc3ncc4ccc(=O)n(-c5ccc(N6CCNCC6)c(C(F)(F)F)c5)c4c3c2)c1 | 8.33 µM (active) |
| O=C(O)CCCCCC(=O)NN=C1CCCC1 | inactive |
| O=C(O)C(=O)Nc1cccc(C2=NN=N[N]2)c1 | inactive |
| CNC(=O)c1ccc(Nc2cc(Nc3ccccc3S(=O)(=O)C(C)C)c3cc[nH]c3n2)nc1 | 7.43 µM (active) |
| O=C1c2c(O)cccc2[C@@H]([C@@H]2O[C@H](CO)[C@@H](O)[C@H](O)[C@H]2O)c2cc(CO)cc(O)c21 | inactive |
| COc1cc2c(Nc3ccc(Cl)c(Cl)c3F)ncnc2cc1OCC1C[C@@H]2CN(C)C[C@H]2C1 | 20.9 µM (active) |
| OC[C@H]1OC(O)C[C@@H](O)[C@H]1O (stereo not given in full) | inactive |
| CCOc1cc2c(c(F)c1OCC)C(=N)N(CC(=O)c1cc(N3CCOCC3)c(OC)c(C(C)(C)C)c1)C2 | 18.7 µM (active) |

| SMILES | Potency |
| --- | --- |
| Cc1cnc(Nc2ccc(N3CCN(C)CC3)cc2)nc1Nc1cccc(S(=O)(=O)NC(C)(C)C)c1 | 6.62 µM (active) |
| CC(=O)C1=C(O)C=C2Oc3c(C(C)=O)c(O)c(C)c(O)c3C2(C)C1=O (stereo not given) | inactive |
| COC[C@H](NC(=O)c1cnc(C)s1)C(=O)N[C@@H](COC)C(=O)N[C@@H](Cc1ccccc1)C(=O)[C@@]1(C)CO1 | 0.235 µM (active) |
| CC[C@H]1OC(=O)[C@H](C)[C@@H](O[C@H]2C[C@@](C)(OC)[C@@H](O)[C@H](C)O2)[C@H](C)[C@@H](O[C@@H]2O[C@@H](C)C[C@H](N(C)C)[C@@H]2O)[C@](C)(O)C[C@@H](C)C(=O)[C@H](C)[C@@H](O)[C@]1(C)O | inactive |
| NC(=O)c1ncn([C@@H]2O[C@H](CO)[C@@H](O)[C@@H]2O)c1N | inactive |
| CC(C)OC(=O)[C@H](C)N[P@](=O)(OC[C@H]1O[C@@H](n2ccc(=O)[nH]c2=O)[C@](C)(F)[C@H]1O)Oc1ccccc1 | inactive |
| Cc1onc(-c2ccccc2)c1C(=O)N[C@@H]1C(=O)N2[C@@H](C(=O)O)C(C)(C)S[C@@H]12 | inactive |
| OCc1ccccc1O[C@@H]1O[C@H](CO)[C@H](O)[C@H](O)[C@H]1O | inactive |
| COc1ccc(C(C)=O)c(O)c1 | inactive |
| Nc1nc(=O)n([C@H]2C[C@H](O)[C@@H](CO)O2)cc1F | inactive |
| CC(=O)N[C@H]1[C@@H]([C@H](O)[C@H](O)CO)OC(C(=O)O)=C[C@@H]1N=C(N)N | inactive |
| Cc1cncc2cccc(S(=O)(=O)N3CCCN(C(=O)CN)C[C@@H]3C)c12 | inactive |
| CC(=O)OCC(=O)[C@@]1(O)CC[C@H]2[C@@H]3CCC4=CC(=O)CC[C@]4(C)[C@@H]3C(=O)C[C@@]21C | inactive |
| C=CC1=C(C(=O)O)N2C(=O)[C@@H](NC(=O)C(=NO)c3csc(N)n3)[C@H]2SC1 | inactive |
| CN(C)CC(=O)N1CCC(c2ccc(NC(=O)c3ncc(C#N)[nH]3)c(C3=CCCCC3)c2)CC1 | inactive |
| C[C@]12CCC(=O)C=C1[C@@H]1CC1[C@H]1[C@H]3[C@@H]4C[C@H]4[C@@]4(CCC(=O)O4)[C@@]3(C)CC[C@H]12 (stereo not given in full) | inactive |
| Cn1cc(-c2ccc3ncc(Cc4ccc5ncccc5c4)n3n2)cn1 | inactive |
| C=C1CCC2[C@](C)(CO)C(O)CC[C@]2(C)C1CC=C1C(=O)OCC1O (stereo not given in full) | inactive |
| Cc1ncc(-c2ccnc(Nc3ccc(S(C)(=O)=O)cc3)n2)n1C(C)C | 3.72 µM (active) |
